From PubChem BioAssay
The list is not random: actives were taken first. Their share in the collection is about 2.2%.
HIF-2a block = inhibitors of HIF-2a; AID 624352; inhibition, % at 18.8 µM; 786-0 RCC cells HIF-2a reporter, luciferase luminescence, overnight; hit rate 0.72% among 360,000;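 active means inhibition of the luminescence signal of 40% or more relative to plate controls, in a single-dose primary screen at 18.75 µM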
CF NFkB block = blocks PAF-induced NF-kB reporter in cystic fibrosis cells. KKLEB NF-kB-GFP reporter, GFP fluorescence overnight. hit rate 0.86% among 360,000. AID 588850. inhibition, % at 5 µM;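 active means at least 50% inhibition at 5 µM, scaled per plate between neutral and stimulator controls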;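 further: PAF is a Pseudomonas aeruginosa culture filtrate used as stimulus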
PPC-1+TRAIL kill = PPC-1 cancer cell killing with TRAIL present | PPC-1 cells + TRAIL, ATPLite viability luminescence | cell killing (% activity), % at 4 µM or 5 µM | hit rate 0.41% among 220,000 | AID 1443;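 active means cell killing above 50% in the first pass at 4 µM, then a duplicate retest at 5 µM averaging 50% or more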
C8 TRAIL sens = caspase-8 TRAIL sensitization. hit rate 1% among 360,000. NB7+C8 cells + TRAIL, ATPlite viability luminescence. AID 624354. inhibition (viability loss, TRAIL sensitization), % at 10 µM;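 active means compounds causing at least 50% loss of cell viability in the single-dose screen, relative to plate controls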
KKLEB tox = reduces viability of KKLEB cystic fibrosis airway cells | KKLEB CF airway cells viability, ATPlite luminescence, overnight; stronger effect = lower value; cells stimulated with P. aeruginosa culture filtrate | activity change (cytotoxicity), % at 5 µM | hit rate 0.36% among 360,000;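 active means corrected activity change at or below -50% at 5 µM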
hiPSC survival = enhancers of human iPSC single-cell survival; hiPSC single-cell survival, ATPlite luminescence; 100% = ROCK inhibitor wells, 0% = DMSO; survival enhancement, % at 20 µM; hit rate 0.044% among 360,000; in the data active means survival enhancement above about 18%;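 further: cells exposed to compounds for 16 hours before the ATP read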
Mdm2-MdmX confirm = Mdm2/MdmX (human) interaction inhibition, confirmed | SaOS-2 split-luciferase Mdm2/MdmX complementation, luminescence | hit rate 99% among 740 | inhibition, % at 8 µM | shares compounds with HIF-2a block;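 active means mean inhibition of the luminescence signal across two replicates at or above 26 percent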
Target sequence (O15151 whole entry, looked up): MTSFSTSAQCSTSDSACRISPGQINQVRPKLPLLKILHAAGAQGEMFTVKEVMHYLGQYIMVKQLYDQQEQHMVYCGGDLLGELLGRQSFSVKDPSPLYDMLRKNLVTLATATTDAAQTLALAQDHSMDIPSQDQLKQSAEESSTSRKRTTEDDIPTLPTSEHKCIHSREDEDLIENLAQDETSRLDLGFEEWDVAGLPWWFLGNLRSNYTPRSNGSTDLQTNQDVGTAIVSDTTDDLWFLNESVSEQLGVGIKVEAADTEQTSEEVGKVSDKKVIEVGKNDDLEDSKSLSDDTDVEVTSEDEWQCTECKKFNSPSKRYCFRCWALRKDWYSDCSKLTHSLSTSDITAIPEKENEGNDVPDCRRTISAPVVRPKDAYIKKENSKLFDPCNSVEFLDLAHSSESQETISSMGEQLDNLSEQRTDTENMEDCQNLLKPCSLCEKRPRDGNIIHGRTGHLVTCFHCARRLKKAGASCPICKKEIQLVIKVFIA
Target sequence (Q00987 whole entry, looked up): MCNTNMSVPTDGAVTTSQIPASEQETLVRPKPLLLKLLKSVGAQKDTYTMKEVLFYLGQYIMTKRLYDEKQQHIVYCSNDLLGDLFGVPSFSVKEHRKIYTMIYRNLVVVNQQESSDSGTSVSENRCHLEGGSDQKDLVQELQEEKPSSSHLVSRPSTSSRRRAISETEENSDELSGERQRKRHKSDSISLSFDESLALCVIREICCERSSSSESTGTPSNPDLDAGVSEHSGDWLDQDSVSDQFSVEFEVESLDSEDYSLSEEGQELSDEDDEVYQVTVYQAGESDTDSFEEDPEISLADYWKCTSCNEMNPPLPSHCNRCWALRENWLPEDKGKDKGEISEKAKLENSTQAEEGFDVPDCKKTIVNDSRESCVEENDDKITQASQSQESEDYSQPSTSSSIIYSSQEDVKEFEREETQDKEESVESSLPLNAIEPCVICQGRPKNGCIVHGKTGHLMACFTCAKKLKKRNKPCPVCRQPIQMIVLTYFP
HIF-2a inh conf = HIF-2a inhibition, single concentration confirmation. shares compounds with HIF-2a block. 786-0 RCC cells, HIF-2a luciferase reporter luminescence, overnight. inhibition, % at 18.8 µM. hit rate 56% among 1,800. AID 651580;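 active means mean inhibition across four replicates of at least 40 percent at the single tested concentration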
HIF-1a cs = HIF-1a inhibition counter-screen for HIF-2a hits; inhibition, % at 18.8 µM; AID 651589; shares compounds with HIF-2a block; hit rate 72% among 1,800; MiaPaCa-2 HIF-1a luciferase reporter, desferoxamine, overnight;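 active means mean inhibition of the reporter signal across four replicates at the single tested dose of 50% or more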
Of the large screens only hits and unclear results are named; the others gave an inactive call (follow-up assays come after a bar, where shown).

O=C(O)c1c(NC(=O)N2CCOCC2)sc2c1CCCC2	HIF-2a block 54.9 (no result: PPC-1+TRAIL kill) | HIF-2a inh conf inactive | HIF-1a cs inactive
CCC1CCCCN1CCCNC(=O)C1CCN(Cc2nc(-c3ccc(Cl)cc3)oc2C)CC1 (configuration not stated)	none (no result: PPC-1+TRAIL kill) | Mdm2-MdmX confirm 102
CC(C)CC1NC(=O)N(CC(=O)Nc2ccc3c(c2)OCCO3)C1=O (configuration not stated)	none (no result: PPC-1+TRAIL kill)
CCN(CCO)c1ccc(Nc2cc(-c3ccc(-c4ccccc4)cc3)ncn2)cc1	none (no result: PPC-1+TRAIL kill)
FC(F)c1nc2nc(Cl)c(Cl)nc2[nH]1	none (no result: PPC-1+TRAIL kill)
O=C(CCCc1nc(-c2ccccc2Cl)no1)NC1CCCC1	HIF-2a block 88 (no result: PPC-1+TRAIL kill) | HIF-2a inh conf 96 | HIF-1a cs 64
CC(C)c1ccc(OCC(=O)NNC(=S)NC(=O)c2ccco2)c(Br)c1	none (no result: PPC-1+TRAIL kill)
COC(=O)c1cc(=O)n(Cc2ccc(F)cc2)c(=Nc2ccccc2)s1	HIF-2a block 53 | HIF-2a inh conf inactive | HIF-1a cs inactive
NC(Cc1ccccc1)C(=O)N1CCCCC1 (configuration not stated)	none (no result: PPC-1+TRAIL kill)
CCCN1CCc2nc(SCC(=O)Nc3ccc(C)c(Cl)c3)[nH]c(=O)c2C1	none (no result: PPC-1+TRAIL kill)
CCCCCOc1ccc(/C=C/c2c([N+](=O)[O-])c(=O)n(C)c(=O)n2C)cc1	HIF-2a block 42 (no result: PPC-1+TRAIL kill) | HIF-2a inh conf inactive | HIF-1a cs inactive
Cc1c(Cl)cccc1NS(=O)(=O)c1ccc(-c2ccc(=O)[nH]n2)o1	none (no result: PPC-1+TRAIL kill)
N=c1n(CC(=O)c2ccc(Br)s2)c2ccccc2n1Cc1ccccc1	HIF-2a block 67, C8 TRAIL sens 56 | Mdm2-MdmX confirm 102 | HIF-2a inh conf inactive | HIF-1a cs 106
Cc1ccc(C2=NN(C(=O)CCl)C(c3ccco3)C2)o1 (configuration not stated)	C8 TRAIL sens 91.6 (no result: PPC-1+TRAIL kill) | Mdm2-MdmX confirm 103.0
CCOC(=O)c1oc2ccccc2c1COC(=O)CNC(=O)c1ccco1	none (no result: PPC-1+TRAIL kill)
CCNC(=O)NC(=O)COC(=O)CCCSc1nc2ccccc2s1	HIF-2a block 60.3 | HIF-2a inh conf 85.6 | HIF-1a cs 59.9
C#CC(=O)N(c1cccc(OC)c1)C(C(=O)NC1CCCC1)c1cccs1 (configuration not stated)	HIF-2a block 93, CF NFkB block 94, PPC-1+TRAIL kill 94, C8 TRAIL sens 96, KKLEB tox -97 | Mdm2-MdmX confirm 103 | HIF-2a inh conf 99 | HIF-1a cs 104
Cc1ccc(OCC(=O)Nc2ccc3c(c2)OCO3)c(C)c1	none
C=CS(=O)(=O)N(Cc1ccccc1Br)[C@H](CO)CC(C)C	HIF-2a block 41 (no result: PPC-1+TRAIL kill) | HIF-2a inh conf inactive | HIF-1a cs inactive
Cc1ccc2c(c1)Oc1ccc(NC(=O)CCl)cc1C(=O)N2	HIF-2a block 77, CF NFkB block 87, KKLEB tox -73 | Mdm2-MdmX confirm 103 | HIF-2a inh conf 72 | HIF-1a cs 103
Nc1ccc(C(=O)n2c3ccccc3c3ccccc32)cc1	HIF-2a block 78 | HIF-2a inh conf 92 | HIF-1a cs 85
CNC(=O)NC(=O)C(C)OC(=O)CCCc1nc2ccccc2s1 (configuration not stated)	none
CC12CCC(=O)N1C(C(=O)Nc1cc(C(F)(F)F)ccc1N1CCCCC1)CS2 (configuration not stated)	none (no result: PPC-1+TRAIL kill)
Cc1ccccc1N(C(=O)c1snc(C(N)=O)c1N)C(C(=O)NC1CCCCC1)c1ccc(O)cc1 (configuration not stated)	HIF-2a block 41.9 (no result: PPC-1+TRAIL kill) | HIF-2a inh conf inactive | HIF-1a cs 85.6
O=C(NC1=NCCS1)C1COc2ccccc2O1 (configuration not stated)	HIF-2a block 83 | HIF-2a inh conf 90 | HIF-1a cs 85
FC(F)(F)c1ccccc1Cc1c(-c2ccco2)nc2ccc(Cl)cn12	HIF-2a block 37.3 (no result: PPC-1+TRAIL kill) | HIF-2a inh conf inactive | HIF-1a cs 64.3
CCC(C(=O)NCc1ccccc1)n1c(CSCCOc2ccccc2)nc2ccccc21 (configuration not stated)	HIF-2a block 64 (no result: CF NFkB block, PPC-1+TRAIL kill, KKLEB tox, hiPSC survival) | HIF-2a inh conf 74 | HIF-1a cs 77
CCOC(=O)CNC(=O)CSc1ncnc2c1cnn2Cc1ccccc1	HIF-2a block 48 | HIF-2a inh conf inactive | HIF-1a cs inactive
N#C/C(=C\c1ccc(Sc2ccccc2)o1)c1nc2ccccc2[nH]1	none
CCCCn1c(N)c(N(CC)C(=O)c2cc(S(=O)(=O)N3CCCCCC3)ccc2OC)c(=O)[nH]c1=O	none (no result: PPC-1+TRAIL kill)
CNC(=O)NC(=O)C(C)OC(=O)CCCSc1nc2ccccc2s1 (configuration not stated)	HIF-2a block 70.9 | HIF-2a inh conf 83.8 | HIF-1a cs 63.3
CC(C)(C)n1nc(-c2ccc(F)cc2)c2c(N)ncnc21	HIF-2a block 43.3 | HIF-2a inh conf 45.2 | HIF-1a cs inactive
CC1=C(C)CC(C(=O)NCc2cccc(Cl)c2)C(C(=O)O)C1 (configuration not stated)	none (no result: PPC-1+TRAIL kill)
O=C1c2ccccc2-c2onc3ccc(Oc4ccccc4)c1c23	CF NFkB block 85.3, KKLEB tox -82.7 | Mdm2-MdmX confirm 102.7
Cc1cc2c(cc1C)CSC(c1c(O)ccc3ccccc13)SC2	HIF-2a block 78.9 | HIF-2a inh conf inactive | HIF-1a cs 99.3
CCOC(=O)N1CCN(C(=O)c2ccc3c(=O)n(Cc4ccc(Cl)cc4)c(=S)[nH]c3c2)CC1	none
C=CCNC(=O)C(=O)Nc1ccc2c(c1)N(S(=O)(=O)c1cccs1)CCC2	none (no result: PPC-1+TRAIL kill)
N#Cc1c(N2CCCC(O)C2)nc(N)c2c(N)nc3c(c12)CC(=O)N3C12CC3CC(CC(C3)C1)C2 (configuration not stated)	CF NFkB block 58 | Mdm2-MdmX confirm 91
Cc1cc(=O)[nH]c(-c2ccc(C(F)(F)F)cc2)n1	none
CCS(=O)(=O)c1ncc(Cl)c(C(=O)Nc2ccc(S(=O)(=O)N3CCCC(C)C3)cc2)n1 (configuration not stated)	HIF-2a block 89, CF NFkB block 97, C8 TRAIL sens 96, KKLEB tox -109, hiPSC survival 20 (no result: PPC-1+TRAIL kill) | Mdm2-MdmX confirm 103 | HIF-2a inh conf 98 | HIF-1a cs 106
O=C(/C=C/c1ccc(F)cc1)c1ccccc1Br	HIF-2a block 59, CF NFkB block 57 | HIF-2a inh conf 43 | HIF-1a cs 106
O=C(Cc1c2ccccc2nc2ccccc12)c1ccccc1	none
O=C(/C=C/c1cccnc1)/C=C/c1cccnc1	HIF-2a block 94.9, CF NFkB block 75.4, C8 TRAIL sens 51.2 | HIF-2a inh conf 65.9 | HIF-1a cs 106.6
C=C(C)CN(CC)c1nc(N)c2c(N)nc3c(c2c1C#N)CC(=O)N3C12CC3CC(CC(C3)C1)C2	none
Cc1cccc(C)c1NC(=O)C1c2ccccc2OCC(=O)N1CCCN1CCOCC1 (configuration not stated)	none (no result: CF NFkB block, PPC-1+TRAIL kill, KKLEB tox)
CC(Sc1ncnc2c1cnn2-c1ccccc1)C(=O)NCC1CCCO1 (configuration not stated)	none (no result: PPC-1+TRAIL kill)
CCN(CC)Cc1c(O)ccc2c1O/C(=C\C=C\c1ccccc1)C2=O	HIF-2a block 66 | Mdm2-MdmX confirm inactive
COc1ccc(S(=O)(=O)N2CCN(C(=O)c3ccc([N+](=O)[O-])o3)CC2)cc1	none (no result: PPC-1+TRAIL kill)
